Data on six compounds can be found in PubChem BioAssay.

The source made the active and inactive calls.

Assay [1] deals with Plasmodium falciparum Sir2 (PF13_0152, Sir2A). As to the kind of experiment: Plasmodium falciparum Sir2A binding compounds – biochemical, small-molecule microarray, 635 nm fluorescence, primary screen (AID 1098).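 Note: score merges spot fluorescence intensity with its signal-to-noise ratio.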 The note with it: fluorescence 635 nm, higher = more signal.
Assay [2] is described as follows: probe aDKK1 binding to arrayed compounds – biochemical, biotinylated probe, 635/667 nm fluorescence, primary screen (AID 1099).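 Note: score merges 667nm spot fluorescence with signal to noise across triplicate slides.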 To be noted: small-molecule microarray, higher = more signal.
A short description of assay [3]: probe aCHRDL2 binding to arrayed compounds – biochemical, biotinylated probe, 635/667 nm fluorescence, primary screen (AID 1100). The note with it: small-molecule microarray, higher = more signal.
Assay [4] is described as follows: change in splice reporter luminescence, either direction, cell-based, HEK293, spliceosome inhibition project, primary screen (AID 1101).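 Note: HEK293 cells carrying a splicing-competent luciferase reporter gene; test concentration not given here.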 To be noted: HEK293 splicing luciferase reporter, 24 h, higher = more signal, called active from +8 up or from −8 down. Background: A reporter such as luciferase makes a cellular process visible.
The target in assay [5] is Fibroblast growth factor 10 (Homo sapiens) (UniProt O15520). The assay is described as follows: compounds binding fibroblast growth factor 10 – biochemical, small-molecule microarray, 635 nm fluorescence, primary screen (AID 1102). The note with it: FGF10 binding, fluorescence 635 nm, higher = more signal.
The test system of assay [6] is glycogen synthase kinase-3 (GSK3A per assay name; protocol says GSK3B). As to the kind of experiment: compounds binding glycogen synthase kinase-3 – biochemical, small-molecule microarray, 635 nm fluorescence, GSK3A, primary screen (AID 1103). Note: the record names both GSK3A and GSK3B. To be noted: fluorescence 635 nm, higher = more signal.
For assay [7], the target named is Epidermal growth factor receptor (Homo sapiens) (UniProt P00533). The assay is described as follows: compounds binding epidermal growth factor receptor – biochemical, small-molecule microarray, 635 nm fluorescence, primary screen (AID 1104).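 Note: score merges 667 nm emission intensity with spot signal to noise over triplicate slides.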 To be noted: EGFR binding, higher = more signal.
In assay [8] the target is Follistatin-related protein 3 (Homo sapiens) (UniProt O95633). The assay is described as follows: compounds binding follistatin-related protein 3 – biochemical, small-molecule microarray, 635 nm fluorescence, primary screen (AID 1105).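 Note: score merges emission near 667 nm and signal to noise per printed spot across three slides.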 The note with it: FSTL3 binding, higher = more signal.
Assay [9] addresses Dickkopf-related protein 1 (Homo sapiens) (UniProt O94907). As to the kind of experiment: small molecules binding DKK1 protein – biochemical, small-molecule microarray, 635 nm fluorescence scan, primary screen (AID 1106).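 Note: score merges emission near 667 nm with signal to noise over three replicate slides.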 To be noted: higher = more signal.
Assay [10] deals with Inhibin beta A chain (activin A). The assay is described as follows: small molecules binding activin A – biochemical, small-molecule microarray, 635 nm fluorescence scan, primary screen (AID 1107).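 Note: mouse activin A protein probed at 4.33 µg/mL on printed slides; score merges bound-protein fluorescence near 667 nm with spot signal-to-noise.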 The note with it: INHBA, higher = more signal.
Assay [11] concerns Human papillomavirus type 1a protein E7 (residues 44-93). As to the kind of experiment: small molecules binding HPV E7 44-93 – biochemical, small-molecule microarray, residues 44-93, 635 nm fluorescence, primary screen (AID 1108).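 Note: E7 fragment applied at 1 µg/mL in TBST for 1 h at 4 C; score combines spot fluorescence with its signal to noise ratio.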 To be noted: fluorescence 635 nm, higher = more signal.
A short description of assay [12]: hepatitis C replication reporter changes, two-sided – Huh7 cells, luciferase reporter, HCV replication inhibitor project, primary screen (AID 1109).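 Note: huh7 hepatoma cells harbouring a luciferase neomycin HCV replicon reporter; luciferase luminescence as measure of HCV replicon replication; test concentration not given here.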 The note with it: Huh7 HCV replicon luciferase reporter, 48 h; higher = more signal.
For assay [13], the target named is Left-right determination factor 2 (Homo sapiens) (UniProt O00292). As to the kind of experiment: small molecules binding LEFTY2 protein – biochemical, small-molecule microarray, 635 nm fluorescence scan, primary screen (AID 1110). To be noted: higher = more signal.
Assay [14] addresses Calmodulin-1 (Homo sapiens) (UniProt P0DP23). As to the kind of experiment: small molecules binding calmodulin-1 with EGTA – biochemical, small-molecule microarray, Cy5-labelled CALM1, profiling panel (AID 1111).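 Note: labelled calmodulin applied in Tris saline Tween buffer holding calcium plus EGTA and DTT.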 To be noted: Cy5-CALM1 binding fluorescence, higher = more signal.
Assay [15] has the same target. The assay is described as follows: small molecules binding Ca-loaded calmodulin-1 – biochemical, small-molecule microarray, Cy5-labelled CALM1, plus calcium, artefact control for SMM control-protein annotation, profiling panel (AID 1112).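 Note: score merges spot fluorescence with signal to noise from triplicate slides.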 To be noted: Cy5-CALM1 binding fluorescence, higher = more signal.
A short description of assay [16]: probe aWnt5a binding to arrayed compounds – biochemical, biotinylated probe, 635/667 nm fluorescence, primary screen (AID 1113).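 Note: score merges 667 nm fluorescence intensity with signal-to-noise per printed feature.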 The note with it: small-molecule microarray, higher = more signal.
Assay [17] is described as follows: probe aShh binding to arrayed compounds – biochemical, biotinylated probe, 635/667 nm fluorescence, primary screen (AID 1114).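 Note: probe is biotin-labelled aShh protein from a stem cell growth factor screen; measures binding of labelled protein to compounds printed on the slide; score merges feature fluorescence at 667 nm with signal-to-noise.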 The note with it: small-molecule microarray, higher = more signal.
Assay [18] is described as follows: probe aNog binding to arrayed compounds – biochemical, biotinylated probe, 635/667 nm fluorescence, primary screen (AID 1115).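 Note: probe is biotinylated aNog protein used at 0.15 µg/mL for 1 h at 4 C; z-score combines 667 nm fluorescence of each spot with its signal to noise.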 The note with it: small-molecule microarray, higher = more signal.
Assay [19] has as its target Torsin-1A-interacting protein 1 (Homo sapiens) (UniProt Q5JTV8). As to the kind of experiment: compound microarray binding of lysate hLAP1 – cell lysate, small-molecule microarray, COS7 lysate, 635/667 nm fluorescence, primary screen (AID 1116). The note with it: 635 nm fluorescence, higher = more signal.
In assay [20] the target is Alpha-bungarotoxin (Bungarus multicinctus) (UniProt P60615). As to the kind of experiment: compounds binding labelled alpha-BTX control protein – biochemical, small-molecule microarray, Alexa647 label, 635/667 nm fluorescence, artefact control for SMM control protein annotation, profiling panel (AID 1117). To be noted: alpha-BTX-A647 binding fluorescence, higher = more signal.
Alpha-bungarotoxin (Bungarus multicinctus), sequence (P60615 whole entry, looked up): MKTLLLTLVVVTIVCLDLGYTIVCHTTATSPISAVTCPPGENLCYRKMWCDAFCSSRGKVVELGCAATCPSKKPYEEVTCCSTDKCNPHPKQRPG

Fibroblast growth factor 10 (Homo sapiens), sequence (O15520 whole entry, looked up): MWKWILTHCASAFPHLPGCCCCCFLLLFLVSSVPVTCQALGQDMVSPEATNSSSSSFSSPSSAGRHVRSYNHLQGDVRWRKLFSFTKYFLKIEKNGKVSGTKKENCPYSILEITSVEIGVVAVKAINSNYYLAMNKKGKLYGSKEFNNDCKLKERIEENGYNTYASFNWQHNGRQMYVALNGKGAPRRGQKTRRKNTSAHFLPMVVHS
Epidermal growth factor receptor (Homo sapiens), sequence (P00533 whole entry, looked up): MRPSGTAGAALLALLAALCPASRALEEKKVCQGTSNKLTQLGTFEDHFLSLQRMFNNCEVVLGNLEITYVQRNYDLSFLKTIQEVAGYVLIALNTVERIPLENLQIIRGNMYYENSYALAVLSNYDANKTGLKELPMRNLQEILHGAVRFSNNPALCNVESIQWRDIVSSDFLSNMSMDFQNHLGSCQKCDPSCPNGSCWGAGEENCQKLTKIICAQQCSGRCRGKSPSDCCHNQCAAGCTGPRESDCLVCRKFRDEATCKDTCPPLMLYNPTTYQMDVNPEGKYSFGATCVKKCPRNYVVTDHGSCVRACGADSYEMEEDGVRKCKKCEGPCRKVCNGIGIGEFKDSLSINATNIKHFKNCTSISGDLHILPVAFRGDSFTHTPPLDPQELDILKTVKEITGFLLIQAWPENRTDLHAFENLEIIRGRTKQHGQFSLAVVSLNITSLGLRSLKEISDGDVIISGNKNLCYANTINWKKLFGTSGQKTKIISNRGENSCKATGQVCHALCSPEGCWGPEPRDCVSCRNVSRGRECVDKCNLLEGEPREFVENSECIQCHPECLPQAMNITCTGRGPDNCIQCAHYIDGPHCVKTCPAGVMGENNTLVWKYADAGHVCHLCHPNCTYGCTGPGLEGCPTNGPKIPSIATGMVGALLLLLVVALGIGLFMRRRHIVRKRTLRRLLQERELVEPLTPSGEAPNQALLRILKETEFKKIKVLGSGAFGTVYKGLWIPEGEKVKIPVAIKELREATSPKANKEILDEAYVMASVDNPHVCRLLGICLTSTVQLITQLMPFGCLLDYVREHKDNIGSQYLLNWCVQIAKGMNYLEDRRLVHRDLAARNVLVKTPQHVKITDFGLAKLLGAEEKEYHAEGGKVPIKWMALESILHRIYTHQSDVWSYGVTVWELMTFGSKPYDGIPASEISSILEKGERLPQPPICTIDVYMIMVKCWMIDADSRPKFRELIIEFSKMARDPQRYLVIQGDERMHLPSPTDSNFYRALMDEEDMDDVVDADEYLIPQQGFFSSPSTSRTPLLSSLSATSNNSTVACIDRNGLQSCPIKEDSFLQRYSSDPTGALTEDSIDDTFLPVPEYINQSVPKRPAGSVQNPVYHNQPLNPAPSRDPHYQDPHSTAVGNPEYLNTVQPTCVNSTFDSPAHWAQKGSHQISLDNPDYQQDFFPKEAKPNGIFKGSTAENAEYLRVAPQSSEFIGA
Dickkopf-related protein 1 (Homo sapiens), sequence (O94907 whole entry, looked up): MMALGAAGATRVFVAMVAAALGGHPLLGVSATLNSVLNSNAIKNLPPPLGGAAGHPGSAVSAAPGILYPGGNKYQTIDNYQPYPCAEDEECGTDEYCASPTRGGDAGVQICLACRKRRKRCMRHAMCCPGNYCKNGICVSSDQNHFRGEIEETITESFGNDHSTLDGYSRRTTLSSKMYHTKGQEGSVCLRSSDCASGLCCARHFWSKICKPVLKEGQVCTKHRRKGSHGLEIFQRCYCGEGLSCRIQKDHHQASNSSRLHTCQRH
Torsin-1A-interacting protein 1 (Homo sapiens), sequence (Q5JTV8 whole entry, looked up): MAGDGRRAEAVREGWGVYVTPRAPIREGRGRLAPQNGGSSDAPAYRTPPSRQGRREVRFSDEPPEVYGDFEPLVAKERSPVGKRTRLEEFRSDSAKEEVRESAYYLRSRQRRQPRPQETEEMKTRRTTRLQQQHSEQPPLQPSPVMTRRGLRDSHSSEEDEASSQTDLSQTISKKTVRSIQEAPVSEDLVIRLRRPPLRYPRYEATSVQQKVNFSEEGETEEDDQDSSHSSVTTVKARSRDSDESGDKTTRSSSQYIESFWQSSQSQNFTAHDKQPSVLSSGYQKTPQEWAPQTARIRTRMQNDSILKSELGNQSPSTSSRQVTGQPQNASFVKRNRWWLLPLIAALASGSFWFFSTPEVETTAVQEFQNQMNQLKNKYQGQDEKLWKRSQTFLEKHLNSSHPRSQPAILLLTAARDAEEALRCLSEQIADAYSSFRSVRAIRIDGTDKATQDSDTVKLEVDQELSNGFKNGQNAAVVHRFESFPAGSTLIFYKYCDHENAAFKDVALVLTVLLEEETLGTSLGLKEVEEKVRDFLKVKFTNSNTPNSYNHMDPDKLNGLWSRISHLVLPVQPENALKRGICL
Follistatin-related protein 3 (Homo sapiens), sequence (O95633 whole entry, looked up): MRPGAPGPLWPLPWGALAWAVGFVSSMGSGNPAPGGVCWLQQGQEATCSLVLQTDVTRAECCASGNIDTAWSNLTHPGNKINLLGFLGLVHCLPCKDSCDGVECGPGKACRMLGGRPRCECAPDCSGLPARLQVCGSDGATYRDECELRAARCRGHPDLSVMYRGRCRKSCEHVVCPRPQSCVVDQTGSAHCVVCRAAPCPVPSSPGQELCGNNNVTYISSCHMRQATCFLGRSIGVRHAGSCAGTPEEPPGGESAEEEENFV
Left-right determination factor 2 (Homo sapiens), sequence (O00292 whole entry, looked up): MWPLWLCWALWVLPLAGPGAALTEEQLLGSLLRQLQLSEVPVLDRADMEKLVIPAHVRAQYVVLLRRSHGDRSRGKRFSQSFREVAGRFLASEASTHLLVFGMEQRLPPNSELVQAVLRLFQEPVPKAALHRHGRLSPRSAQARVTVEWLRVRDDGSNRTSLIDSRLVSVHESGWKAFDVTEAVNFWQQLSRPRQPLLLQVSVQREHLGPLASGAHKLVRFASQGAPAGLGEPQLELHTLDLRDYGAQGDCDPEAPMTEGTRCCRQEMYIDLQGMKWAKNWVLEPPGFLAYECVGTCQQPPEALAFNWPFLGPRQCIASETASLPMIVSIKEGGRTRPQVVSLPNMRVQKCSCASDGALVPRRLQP

With `COC(=O)C(CC#Cc1ccc2c(c1)[C@]1(C(=O)N2)[C@H](C(N)=O)[C@H]2C(=O)O[C@H](c3ccccc3)[C@H](c3ccccc3)N2[C@@H]1c1ccccc1OCCO)C(=O)OC`, the composite z-score in assay [1] is 1.39; in assay [2], -0.109; in assay [3] it was 0.567; in [5], 0.785; in assay [6], 1.15; in assay [7], -0.0452. Besides, the composite z-score in assay [8] is 0.385; in assay [9], -0.151; in assay [10], -0.278; in [11], 1.47; in assay [13], 0.205; in assay [14] it was 0.534. The composite z-score was 0.237 in [15]; -0.0721 in assay [16]; -0.291 in assay [17]; -0.0604 in [18]; 1.87 in assay [19]; 1.19 in [20]. Besides, the z-score in [4] is 1.09 (inactive); in assay [12] it was -3.34.
Take `[N-]=[N+]=Nc1ccccc1C[C@]1(C(N)=O)COC(c2ccc(OCCCO)cc2)=N1`: the composite z-score is 0.219 in assay [1]; 1.07 in [2]; 1.04 in [3]; -0.128 in [5]; -0.51 in assay [6]; -0.969 in assay [7]. The composite z-score in [8] is -1.16; in [9], -1.18; in [10], 1.13; in assay [11], 0.66; in assay [13], -0.899; in assay [14], 0.707. Also, the composite z-score in [15] is 0.694; in assay [16] it was -0.0462; in [17], 0.486; in assay [18], 0.381; in [19], 1.02; in assay [20], -0.364. For the same compound, the z-score in [4] is -0.32 (inactive); in [12], -1.17.
With `COc1cccc(C)c1NC(=O)O[C@H]1[C@H](OC(=O)Nc2ccccc2-c2ccccc2)[C@@H](OC(=O)Nc2ccccc2-c2ccccc2)[C@@H](OC)O[C@@H]1CO`, the composite z-score is 1.3 in assay [1]; 0.629 in [2]; 0.573 in [3]; 1.4 in assay [5]; 1.1 in assay [6]; 0.316 in assay [7]. Also, the composite z-score in [8] came out at 1.43; in assay [9] it was 0.244; in assay [10] it was 0.601; in [11], 1.52; in [13], 0.49; in [14] it was 1.75. Besides, the composite z-score in assay [15] was -0.136; in [16], -0.0325; in assay [17], -0.0211; in assay [18] it was 1.08; in [19] it was 0.809; in assay [20], 0.949. The z-score is 0.152 (inactive) in assay [4] and -3.72 in assay [12].
Consider `C=CCNC(=O)[C@H]1[C@@H]2C(=O)O[C@@H](c3ccccc3)[C@@H](c3ccccc3)N2[C@@H](c2ccc(OCCO)cc2)[C@]12C(=O)N(C(=O)OCCOC)c1ccc(C#CCNC(N)=O)cc12`, for which the composite z-score in assay [1] came out at 1.27; in assay [2], 0.02; in [3] it was 0.687; in assay [5], 1.3; in [6], 0.998; in assay [7] it was 0.686. For the same compound, the composite z-score in [8] was determined as 0.989; in [9], 0.998; in [10], 0.823; in [11], 1.06; in assay [13] it was 0.716; in [14], 1.17. In addition, the composite z-score in assay [15] is 0.152; in assay [16], 0.291; in [17], 0.194; in assay [18] it was 0.49; in assay [19], 1.33; in assay [20] it was 2.1. Besides, the z-score is 0.0908 (inactive) in assay [4] and -0.197 in [12].
Take `COCCCNC(=O)[C@@]1(Cc2ccccc2I)c2ccccc2C(=O)N(Cc2ccccc2OC)[C@H]1c1ccc(CO)cc1`: the composite z-score is -0.347 in assay [1]; -0.302 in [2]; 0.941 in [3]; -0.0058 in assay [5]; -0.116 in assay [6]; -0.824 in [7]. The composite z-score in assay [8] was -0.557; in assay [9] it was -1.51; in assay [10], -1.43; in assay [11] it was 1.39; in assay [13], -0.43; in assay [14], 0.0345. Moreover, the composite z-score in assay [15] is 0.0879; in [16] it was -0.248; in [17], -0.0146; in [18], -0.537; in assay [19] it was -0.013; in assay [20], 0.101. Further, the z-score in [4] is 0.932 (inactive); in assay [12], -2.08.
With `CC1(C)OB(/C=C\CC(OC(=O)c2ccncc2)c2ccccc2)OC1(C)C` (stereo not given), the composite z-score in [1] was 0.398; in assay [2] it was 1.17; in assay [3] it was 1.47; in assay [5] it was -0.951; in assay [6] it was -0.131; in [7], -1.31. In addition, the composite z-score in assay [8] was -0.0031; in assay [9], -1.26; in [10], 1.75; in [11], 0.0565; in assay [13], -1.46; in assay [14] it was -2.58. The composite z-score in assay [15] was -2.34; in assay [16], -0.124; in assay [17], 0.0469; in assay [18], -0.76; in assay [19] it was 0.161; in assay [20], -0.778. Moreover, the z-score is 0.639 (inactive) in assay [4] and -0.382 in assay [12].
